Records with an inconclusive call do not appear. Entries that show only a call come without a potency. Calls of active or inactive are those of the source. Calls come from the whole dose curve; as a rule, active = well fitted inhibition curve with a large enough effect; inconclusive = small, poorly fitted or top-dose-only effect; inactive = flat fitted curve, though single readings scatter.

Chain of Calcium and integrin-binding protein 1 (Homo sapiens) (Q99828 whole entry, looked up): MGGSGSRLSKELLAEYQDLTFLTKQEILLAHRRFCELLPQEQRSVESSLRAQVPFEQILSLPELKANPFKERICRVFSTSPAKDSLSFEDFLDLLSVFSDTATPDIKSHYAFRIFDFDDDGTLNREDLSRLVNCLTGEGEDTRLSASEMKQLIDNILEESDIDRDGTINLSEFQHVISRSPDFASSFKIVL

In this experiment the target is Calcium and integrin-binding protein 1 (Homo sapiens) (UniProt Q99828). Description: Primary qHTS for Identification of Calcium Integrin Binding Protein 1 (CIB1) Competitor (AID 1508620). Note: top concentration of the series differs between compounds. The settings on record: CIB1-GST / FITC-alphaIIb peptide fluorescence polarization; series mostly up to 114 µM. The method in brief:
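Fluorescence polarization competition: GST-tagged CIB1 (1 uM final) preincubated with compound 15 min at room temperature, then FITC-labelled alphaIIb peptide (100 nM final) added. After 15 min at room temperature, polarization read at Ex 480/Em 540.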
As to `CN(C)CCC(CSc1ccccc1)Nc1ccc(S(=O)(=O)NC(=O)c2ccc(N3CCN(Cc4ccccc4-c4ccc(Cl)cc4)CC3)cc2)cc1[N+](=O)[O-]` (centres undefined), the Potency result was “inactive”.
Regarding `CC(=O)O[C@@H]1[C@@H](OC(C)=O)[C@H](C)O[C@@H](O[C@H]2[C@@H]3C=CO[C@@H](O[C@@H]4O[C@H](CO)[C@@H](O)[C@H](O)[C@H]4O)[C@@H]3[C@@]3(CO)O[C@@H]23)[C@@H]1OC(=O)/C=C/c1ccccc1`, the Potency result was “inactive”.
`C=C1C(=O)O[C@@H]2/C=C(/C)[C@@H](OC(C)=O)C/C=C(\C)C[C@@H](OC(=O)/C(=C/CO)CO)[C@@H]12`: the Potency result is “inactive”.
Take `COc1ccc(NC(=O)c2ccc(-c3ccc(C(=N)N)cc3C)cc2)cc1N1CCN(C)CC1`: the Potency entry was “inactive”.
The same measure, in the same setting: under `CC(C)(O)C1CC(=O)C2(C)C(CCC3(C)C(c4ccoc4)OC(=O)C4OC432)C12CCC(=O)OC2` (centres undefined) stands “inactive”; under `CN1CCc2cc3c(cc2C(=O)Cc2cc4c(cc2C1)OCO4)OCO3`, “inactive”.
Same read-out and setting: the result for `C=C1CC[C@@H](O)[C@]2(C)CC[C@H]3C(=C)C(=O)O[C@@H]3[C@@H]12` reads “inactive”.
Take `CC(=O)O[C@@H]1[C@H](O[C@@H]2O[C@@H](CO)[C@H](O)[C@H]2O)[C@@H](O[C@@H]2O[C@@H](C)[C@H](O[C@@H]3OC[C@@H](O)[C@H](O)[C@H]3O)[C@@H](O)[C@H]2O)[C@H](OC(=O)[C@]23CCC(C)(C)C[C@H]2C2=CCC4[C@@]5(C)CC[C@H](O[C@@H]6O[C@H](C(=O)O)[C@@H](O)[C@H](O)[C@H]6O[C@@H]6O[C@H](CO)[C@H](O)[C@H](O)[C@H]6O)[C@@](C)(C=O)C5CC[C@@]4(C)[C@]2(C)C[C@H]3O)O[C@@H]1C` (some centres undefined): the activity change, negative = inhibition was 1.08% [at 12.4 µM] (inactive).
In the case of `C=C1CC2OC(=O)C(COC)C2C(OC(=O)/C(C)=C\C)CC2(C)OC1=CC2=O` (centres undefined), the Potency result was “inactive”.
Same read-out and setting: under `O=C(c1c(F)ccc(NS(=O)(=O)N2CC[C@@H](F)C2)c1F)c1c[nH]c2ncc(-c3cnc(C4CC4)nc3)cc12` stands “inactive”.
Consider `COC(=O)CC(O)CC(O)/C=C/c1c(C)ccc2c1C(OC(C)=O)CC(C)C2` (centres undefined), for which the Potency result was “inactive”.
With `COCC(c1ccc(C(F)(F)F)cc1)N1CCN(C2(C)CCN(C(=O)c3c(C)ncnc3C)CC2)CC1C` (centres undefined), the Potency entry is “inactive”.
As for `COc1cccc(-c2cn(-c3ccc(CCN4CCC(O)CC4)cc3)c3ncnc(N)c23)c1`, the Potency entry was “inactive”.
`NS(=O)(=O)c1ccc(N2N=C(c3ccccc3)CC2c2ccccc2)cc1` (centres undefined): the Potency entry was “inactive”.
Turning to `Cc1nc(NC(=O)N2CCCC2C(N)=O)sc1-c1ccnc(C(C)(C)C(F)(F)F)c1` (centres undefined), the Potency entry was “inactive”.
As to `C=C[C@H](/C=C\c1ccc(O)cc1)c1ccc(O)cc1`, the Potency entry was “inactive”.
For `COc1cc(S(C)(=O)=O)ccc1Nc1nc2ccc(-c3ccc(NC(=O)[C@H](C)c4ccc(F)cc4)cc3)cn2n1`, the Potency entry was “inactive”.
For `C/C=C(\C)C(=O)OC1C=C(C)CC(OC(=O)c2ccc(O)cc2)C2C1(C)CCC2(O)C(C)C` (centres undefined), the Potency entry was “inactive”.
For `C=CS(=O)(=O)NC1CCN(C(=O)CNc2cc(I)c(Cl)cc2OC)CC1`, the Potency result was “inactive”.
`C=C(NC(=O)C(=C)NC(=O)c1csc(C2=NC3c4csc(n4)C4NC(=O)c5csc(n5)C(C(C)(O)C(C)O)NC(=O)C5CSC(=N5)/C(=C/C)NC(=O)C(C(C)O)NC(=O)c5csc(n5)C3(CC2)NC(=O)C(C)NC(=O)C(=C)NC(=O)C(C)NC(=O)C(C(C)CC)NC2C=Cc3c(C(C)O)cc(nc3C2O)C(=O)OC4C)n1)C(N)=O` (centres undefined): the Potency entry is “inactive”.
With `CC(=O)Nc1cccc(-c2csc(Nc3cc(C)ccn3)n2)c1`, the Potency entry was “inactive”.
Consider `CCCCCc1ccc(/C=C/C(=O)Nc2cc(Cl)ccc2C(=O)O)cc1`, for which the Potency entry is “inactive”.
On the same count and under the same terms, under `Fc1ccc(-c2nc(C3CCNCC3)sc2-c2ccnc(NC3CC3)n2)cc1` stands “inactive”.
Consider `COc1c(C(C)C)c(O)c(O)c2c1C(OC)[C@H]1OC(=O)[C@@]23CCCC(C)(C)[C@H]13` (some centres undefined), for which the Potency result was “inactive”.
The same measure, in the same setting: the result for `C=C1[C@@H](OC(C)=O)CC[C@@]2(C)[C@@H](OC(C)=O)[C@H](OC(C)=O)C3=C(C)C[C@H](OC(=O)C(C)CC)[C@@H]([C@@H](OC(C)=O)[C@H]12)C3(C)C` (some centres undefined) reads “inactive”; that for `CC(C)=C[C@@H]1[C@H](CO[C@@H]2O[C@H](CO)[C@@H](O)[C@H](O)[C@H]2O)C1(C)C`, “inactive”.
Take `COc1cc(/C=C2\CC[C@H]3COC[C@@H](c4cc(F)c(F)c(F)c4)N3C2=O)ccc1-n1cnc(C)c1`: the Potency result is “inactive”.
`C=C1CCC2[C@](C)(CCC[C@@]2(C)C=O)[C@H]1CC/C(C)=C/CO` (some centres undefined): the Potency entry is “inactive”.
As to `O=S(=O)(Nc1ccccc1N1CCCCC1)c1ccc(Cl)s1`, the Potency entry is “inactive”.
Take `COCCNCc1ccc(-c2cc3nccc(Oc4ccc(NC(=O)C5(C(=O)Nc6ccc(F)cc6)CC5)cc4F)c3s2)nc1`: the Potency result was “inactive”.
`C/C=C(\C)[C@@H]1C(C)=C[C@@H]2[C@H]([C@@H]1/C=C/C=C/C(=O)O)[C@@H](C)CC[C@@H]2O`: the Potency entry is “inactive”.
Regarding `C=C1C(=O)O[C@@H]2/C=C(\CO)CC/C=C(/C=O)C[C@@H](O)[C@@H]12`, the Potency result was “inactive”.
In the case of `NC(=O)C1=CC2C3C=CC2C(OC3=O)O1` (centres undefined), the Potency entry was “inactive”.
Still for that read-out and setting: under `CC1(C)CN(C(=O)c2ccc(-c3cccc4nc(NC(=O)C5CC5)nn34)cc2)C1` stands “inactive”; under `C=C1C(=O)OC2/C=C(\C)CC/C=C(\C=O)C(OC)C(OC(=O)C(C)CC)C12` (centres undefined), “inactive”; under `Nc1c(S(=O)(=O)c2ccccc2)c2nc3ccccc3nc2n1-c1ccc(F)cc1`, “inactive”.
Take `COc1cc2ncnc(Nc3ccc(F)c(Cl)c3)c2cc1O`: the Potency entry is “inactive”.
For the molecule `CC(=O)OC1C(=O)C2C3OCC4=C3[C@@](C)(CC[C@@H]4O)CC[C@]2(C)[C@H]1C(C)C` (some centres undefined), the Potency entry is “inactive”.
As to `COc1cc([C@H]2O[C@H](c3cc(OC)c4c(c3)OCO4)[C@H](C)[C@H]2C)cc(OC)c1OC`, the Potency entry is “inactive”.
